Measurements published in PubChem BioAssay AID504332 (National Center for Advancing Translational Sciences (NCATS), 2011).
“And” between values parts separate entries of the source, which are not always exact repeats. Equal values may be shown once. The campaign covered roughly 350,000 compounds. About 31,000 (8.9%) were called active. Another 15% or so got no clear call; they are omitted. The call rests on the fitted dose curve; in most records, active means well fitted inhibition curve with a large enough effect; inconclusive means small, poorly fitted or top-dose-only effect; inactive means no such curve, though single readings can be large or run the other way. Only a selection was taken, and actives are over-represented in it overall. Some compounds were tested as several samples or in several runs, with calls that do not always agree.

Biological target: Histone-lysine N-methyltransferase EHMT2 (Homo sapiens) (UniProt Q96KQ7)
Experiment: qHTS Assay for Inhibitors of Histone Lysine Methyltransferase G9a; further: nearly all actives have a fitted effect of over 75% in size
Details: G9a H3K9 monomethylation, AlphaScreen, 2 h; series mostly up to 59 µM; activity, negative = inhibition: at the top concentration
Method in brief: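 Step 1: enzyme (final 20 nM) with compound, 15 min RT. Step 2: substrate peptide 500 nM and SAM 20 uM, 2 h RT. Step 3: anti-H3K9me1 antibody and AlphaScreen beads, 10 min, then plate read.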
On the % scale 0 is the no-effect control and ±100 the full control effect; potency means the concentration at half of the fitted maximal effect.

Sequence of Histone-lysine N-methyltransferase EHMT2 (Homo sapiens) (Q96KQ7 913-1193 limits assumed): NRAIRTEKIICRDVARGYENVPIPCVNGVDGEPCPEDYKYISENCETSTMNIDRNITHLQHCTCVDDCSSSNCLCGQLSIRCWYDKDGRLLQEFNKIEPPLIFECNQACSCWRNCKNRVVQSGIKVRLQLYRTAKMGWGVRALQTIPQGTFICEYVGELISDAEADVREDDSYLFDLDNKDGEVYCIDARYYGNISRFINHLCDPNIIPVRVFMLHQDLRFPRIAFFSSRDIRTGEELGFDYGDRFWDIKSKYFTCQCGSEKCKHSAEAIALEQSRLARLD

Structure (SMILES)	activity, negative = inhibition	Potency
COc1cc(CNC(=O)c2cc3n(n2)CCCN(Cc2cccc(F)c2)C3=O)cc(OC)c1OC	15.2% (inactive)	–
CCC1(c2ccccc2)NC(=O)N(CC(=O)Nc2ccccc2C(=O)NC2CCCC2)C1=O (stereo not given)	20.5% [at 0.501 µM] (inactive)	–
COc1ccc(-c2nc3c(c(SCC(=O)Nc4ccc(C(=O)O)cc4)n2)Cc2ccccc2O3)cc1	–	11.2 µM (active)
CC(=O)c1ccc(OCCN2CCOCC2)cc1	–	25.1 µM (active)
O=C(/C=C/c1ccc(N2CCOCC2)cc1)c1ccccc1	96.9% [at 102 µM] (inactive)	–
COc1ccccc1CN1CC2(CCN(S(=O)(=O)c3ccccc3)CC2)C1	8.67% [at 12.7 µM] (inactive)	–
COc1ccc(N2CCN(C(=S)Nc3ccc(S(N)(=O)=O)cc3)CC2)cc1	–	8.91 µM (active)
COc1ccc(C(=O)c2oc3ccccc3c2NC(=O)COc2cccc(C)c2)cc1	-4.56% (inactive)	–
CN(C)C(=O)N=NC(=O)N(C)C	–	2.24 µM (active)
COC(=O)c1ccc(COC(=O)CNC(=O)c2cccc(OC)c2)o1	9.25% (inactive)	–
COc1cccc(/C=C2\Sc3ccc(C(=O)NCC4CCCO4)cc3N(C)C2=O)c1 (stereo not given)	5.24% [at 102 µM] (inactive)	–
CCOC(=O)c1sc2nc(SC)nc(-c3ccccc3)c2c1N	22.6% [at 12.7 µM] (inactive)	–
O=C(CSc1nnc(Nc2ccccc2F)s1)NC1CCCC1	–	8.91 µM (active)
COc1ccccc1C(=O)NCCC(=O)N(C)Cc1cccnc1	9.72% (inactive)	–
CCCCNC(=O)C1CCCN(c2nnc(C)c3c(C)n(-c4ccc(Cl)cc4)nc23)C1 (stereo not given)	-11% (inactive)	–
O=C(CCNS(=O)(=O)c1ccc(Br)cc1)NCC1CCCO1 (stereo not given)	5.66% (inactive)	–
CCN1C(=O)C(=O)N(CC(=O)Nc2cc(C)ccc2C)C1=O	1.01% [at 2.33 µM] (inactive)	–
COc1cccc(N2CCN(S(=O)(=O)c3cc(Br)cc4c3N(C(=O)C3CC3)CC4)CC2)c1	–	7.94 µM (active)
c1ccc(-n2nc3ccccc3n2)cc1	3.29% (inactive)	–
O=C1CSC(c2cccc(F)c2)N1c1ccccc1F (stereo not given)	-5.4% [at 12.7 µM] (inactive)	–
O=c1c(-c2ccccc2)cnc2n1CCS2	20.8% [at 12.7 µM] (inactive)	–
CC(C)CNC(=S)NNC(=O)c1nn(C)cc1Cl	20.3% (inactive)	–
CC(O)COc1ccccc1 (stereo not given)	25.5% (inactive)	–
COc1ccc(CCNC(=O)c2c3c(nc4ccccc24)C(=O)N(C2CCCCC2)C3)cc1OC	9.2% (inactive)	–

Structure (SMILES)	activity, negative = inhibition	Potency
CC(=O)Nc1ccc(NC(=O)c2cc3sccc3n2Cc2ccc(F)cc2)cc1	-9.34% (inactive)	–
Cc1cc2oc(=O)cc(CN3CCN(Cc4ccccc4)CC3)c2cc1C	8.68% [at 102 µM] (inactive)	–
Cc1ccc(C(=O)O)cc1-c1ccc(/C=C2\SC(=O)N(CC(=O)Nc3ccc4c(c3)OCO4)C2=O)o1	–	15.8 µM (active)
O=C(COc1ccccc1O)NC1CCCC1	-42.6% [at 102 µM] (inactive)	–
COc1ccccc1C(=O)NCCC(=O)NC(C)CCc1ccccc1 (stereo not given)	3.84% [at 0.501 µM] (inactive)	–
Cc1nc2ccccc2c(-c2ccccc2)c1C(=O)c1ccccc1	1.18% (inactive)	–
COc1ccc(-c2noc(CCCC(=O)NC3CCCC3)n2)cc1OC	–	79.4 µM (active)
COc1ccc(CNC(=O)CNC(=O)c2sc3ccccc3c2Cl)cc1OC	-4.28% [at 102 µM] (inactive)	–
CN(C)c1ccc(/C=C2\NC(=S)N(Cc3ccccc3)C2=O)cc1	-14.6% [at 102 µM] (inactive)	–
COc1cccc(-c2nc3n(n2)C(c2ccccc2Cl)C(C(N)=O)=C(C)N3)c1 (stereo not given)	4.56% (inactive)	–
O=C(CSCC(=O)Nc1cccc([N+](=O)[O-])c1)Nc1ccccc1	-22.9% (inactive)	–
Cc1cc(C)c(/C=C2\C(=O)Nc3ccccc32)[nH]1	-50.4% [at 12.7 µM] (inactive)	4.47 µM (active) and 16.8 µM (active)
CCOC(=O)C1CN(S(=O)(=O)c2ccc(OC)cc2)c2cc(Cl)ccc2O1 (stereo not given)	34.7% [at 102 µM] (inactive)	–
O=C(COC(=O)c1c(Cl)cccc1Cl)Nc1cccc(S(=O)(=O)NC2=NCCCCC2)c1	-0.124% [at 12.7 µM] (inactive)	–
Cc1ccc(C)c(N2CCN(C(=O)CN3C(=O)COc4ccc(S(=O)(=O)N5CCCCCC5)cc43)CC2)c1	1.44% (inactive)	–
Cc1ccc(F)cc1NC(=O)CSCc1c(C)noc1C	28% [at 12.7 µM] (inactive)	–
CC(=O)Nc1ccc(C(=O)N(C2=NC(C)CS2)c2ccc(Cl)cc2)cc1 (stereo not given)	16% [at 102 µM] (inactive)	–
Cc1ccccc1CS(=O)(=O)CC1Nc2ccc(C(=O)NCc3ccc(Cl)cc3)cc2NC1=O (stereo not given)	–	10 µM (active)
Cn1c(N)c(C(=O)COC(=O)/C=C/c2cccc(C(F)(F)F)c2)c(=O)n(C)c1=O	28.8% [at 2.33 µM] (inactive)	–
CCOCc1c(C(=O)N2CCN(Cc3ccc(Br)s3)CC2)oc2ccccc12	16.1% [at 2.33 µM] (inactive)	–
CN(CC(=O)Nc1ccc(Cl)c(C(F)(F)F)c1)C(=O)CCC(=O)c1ccccc1	7.96% (inactive)	–
CCc1ccccc1NC(=O)CN(C)C(=O)c1cc(C2CC2)nn1-c1ccccc1	14.2% [at 12.7 µM] (inactive)	–
CCNC(=S)N(CCN(CC)CC)Cc1cc2cc3c(cc2[nH]c1=O)OCO3	3.61% [at 102 µM] (inactive)	–
COc1cc(NC(=O)Cn2nc(-c3ccc(C)c(C)c3)ccc2=O)cc(OC)c1	2.48% (inactive)	–

Structure (SMILES)	activity, negative = inhibition	Potency
Cc1nc2nc(SCC(=O)c3ccccc3)[nH]c2cc1Br	-7.31% [at 102 µM] (inactive)	–
Cc1nc(-c2ccccc2)sc1-c1nc(-c2ccccc2)ncc1S(=O)(=O)c1ccccc1	-34.6% [at 102 µM] (inactive)	–
COc1ccccc1NC(=S)N1CCN(c2ccc(F)cc2)CC1	-4.21% [at 0.501 µM] (inactive)	–
CNS(=O)(=O)c1ccc(C(=O)NCC(=O)NCCc2ccc3c(c2)OCCO3)cc1	-2.43% [at 12.7 µM] (inactive)	–
COc1cc(CN(C(=O)c2ccccc2Br)c2ccccn2)cc(OC)c1OC	-32.7% (inactive)	–
O=C(N[C@@H](Cc1ccccc1)C(=O)OCc1ccccc1)c1nc[nH]c1C(=O)NC1CCNCC1	-7.95% [at 2.33 µM] (inactive)	–
Cn1c(=O)c2c(ncn2CC(=O)Nc2cccc(C(F)(F)F)c2)n(C)c1=O	27.9% (inactive)	–
Cc1nc2ccccc2c(=O)n1-c1ccc(NS(=O)(=O)c2ccc(F)cc2F)cc1	0.725% [at 102 µM] (inactive)	–
CC(C)C(=O)Nc1ccc2oc(=O)ccc2c1	10.8% [at 102 µM] (inactive)	–
Cc1ccccc1NC(=O)NCC1CCN(Cc2cccc(Cl)c2)CC1	2.62% [at 2.33 µM] (inactive)	–
CSc1ccc(/C=N/N2CCN(Cc3ccccc3Cl)CC2)cc1	–	14.1 µM (active)
CC(C)=C1SC(N2CCN(c3cccc(C)c3)CC2)=NC1=O	10.3% [at 12.7 µM] (inactive)	–
COc1ccc(-c2ccc3nnc(SCC(=O)Nc4ccc(NC(C)=O)cc4)n3n2)cc1	3.85% (inactive)	–
Oc1cc2c(cc1O)CN(C(=S)NCCc1ccc(Cl)cc1)CCC2	–	3.55 µM (active) and 2 µM (active) and 4.74 µM (active)
O=c1cc(CN2CCN(S(=O)(=O)/C=C/c3ccccc3)CC2)c2ccc(O)cc2o1	9.01% (inactive)	–
O=C(COC(=O)CNC(=O)C1CCCCC1)Nc1cccc(F)c1	-1.37% [at 12.7 µM] (inactive)	–
NC(=O)c1ccc(Nc2ccc3c(c2)CCC3)c([N+](=O)[O-])c1	20.1% [at 102 µM] (inactive)	–
CC1(C)O[C@H]2CC(=O)OCC23[C@H]2CC[C@@]4(C)[C@H](c5ccoc5)OC(=O)[C@H]5O[C@]54[C@]2(C)C(=O)C[C@@H]13 (stereo not given in full)	12.6% [at 12.7 µM] (inactive)	–
COc1cccc(NCCC(=O)c2cccc([N+](=O)[O-])c2)c1	–	35.5 µM (active)
CCOc1ccc(NC(=O)NNC(=O)c2ccc(Cl)cc2Cl)cc1	11.1% [at 102 µM] (inactive)	–
CC(C)Cn1c(C2CC(=O)N(c3ccccc3Cl)C2)nc2ccccc21 (stereo not given)	-0.0323% (inactive)	–
CCc1nnc(SCC(=O)Nc2cc(OC)ccc2OC)nc1CC	5.36% (inactive)	–
COc1ccc(SCc2cc(=O)c3ccc(C)c(C)c3[nH]2)cc1	4.13% (inactive)	–
COc1cccc(-c2cc(C(=O)Nc3ccc(C)cc3)[nH]n2)c1	-1.27% (inactive)	–

Structure (SMILES)	activity, negative = inhibition	Potency
CC(=O)NC(=S)Nc1ccc(NC(=S)NC(=O)c2ccc([N+](=O)[O-])cc2)cc1	-40% [at 102 µM] (inactive)	–
O=C(O)CSCc1nc2ccccc2s1	-10.2% (inactive)	–
O=C(CN1CCN(c2ccc(O)cc2)CC1)NC1CCCc2ccccc21 (stereo not given)	–	25.1 µM (active)
CCOC(=O)c1ccc(NC(=O)CCn2cnnn2)cc1	-3.16% (inactive)	–
CCN(CC)P(=O)(/C(Cl)=C\Nc1c(C)n(C)n(-c2ccccc2)c1=O)N(CC)CC	–	31.6 µM (active)
Cn1ccsc1=NC(=O)c1cc(S(=O)(=O)N2CCOCC2)ccc1Cl	2.99% [at 102 µM] (inactive)	–
Cc1ccc(-c2noc(-c3nnn(-c4cccc(C(F)(F)F)c4)c3N)n2)cc1	-6.96% (inactive)	–
Cc1ccc2sc(N(Cc3cccnc3)C(=O)C3COc4ccccc4O3)nc2c1C (stereo not given)	-4.67% (inactive)	–
CCc1ccc(NC(=O)CN2C(=O)CCSc3ccc(S(=O)(=O)N4CCCC4)cc32)cc1	4.57% (inactive)	–
Cc1ccc(CN2COc3cc(C)c4c(oc(=O)c5ccccc54)c3C2)cc1	–	12.6 µM (active)
O=C(CSc1nc(-c2ccco2)cc(C(F)(F)F)n1)NCc1cccs1	-1.69% (inactive)	–
O=C1c2ccccc2C(=O)C1c1ccccc1	–	inactive and 35.5 µM (active)
Cc1onc(-c2ccc(F)cc2F)c1C(=O)Nc1cccc(C(F)(F)F)c1	3.49% (inactive)	–
CC(=O)c1cccc(Nc2ccc3cc(S(=O)(=O)N4CCC(C)CC4)ccc3n2)c1	1.63% (inactive)	–
NS(=O)(=O)c1ccc(NC(=O)COc2ccc(S(=O)(=O)NC3CCCCC3)cc2)cc1	3.03% (inactive)	–
Cc1ccc(Cl)c(OCC(=O)N(C)CC(=O)Nc2ccc(N3CCOCC3)cc2)c1	10.6% [at 0.501 µM] (inactive)	–
Cc1csc2nc(COc3ccc(NC(=O)COc4ccccc4)cc3)cc(=O)n12	-2.98% (inactive)	–
CC1CCN(c2ccc(-c3ccc(NC(=O)c4ccco4)cc3)nn2)CC1	-2% [at 102 µM] (inactive)	–
COc1ccccc1CNc1nc2ccc(Cl)cc2n2cnnc12	10.9% (inactive)	–
COc1cc2ccccc2cc1C(=O)Nc1ccc(N2CCOCC2)cc1	-2.84% [at 102 µM] (inactive)	–
CN(C)S(=O)(=O)c1ccc(NC(=O)COC(=O)Cn2[nH]c(=O)c3ccccc3c2=O)cc1	0.845% [at 102 µM] (inactive)	–
O=S(=O)(c1ccc(Br)c2ccccc12)N1CCOCC1	24.5% [at 0.501 µM] (inactive)	–
